{
  "source": "PubChem BioAssay (Tox21)",
  "note": "Records with an inconclusive call do not appear. A call without a number means that no potency is given here. Unmarked numbers belong to inactive results. Calls of active or inactive are those of the source. The call rests on the fitted dose curve; in most records, active means well fitted inhibition curve with a large enough effect in the signal ratio in the repeat runs (not every such curve was filed as active); inconclusive means weak or mixed curves, or effect the other way; inactive means flat fitted curve, though single readings scatter; the % refers to the signal ratio.",
  "data": [
    {"test": "cAMP Responsive Elements (CRE) small molecule antagonists, cell-based qHTS assay (AID 1963591)", "conditions": "CRE-bla HEK293T, beta-lactamase FRET ratio; series mostly up to 92.4 µM; activity change, negative = inhibition: at the top concentration", "from_the_text": "U.S. Tox21 Program National Center for Advancing Translational Sciences [NCATS] Division of Preclinical Innovation [DPI] U.S. Environmental Protection Agency [EPA] National Institutes of Environmental Health Sciences [NIEHS] National Toxicology Program [NTP] U.S. Food and Drug Administration [FDA] Tox21 Assay Overview: CREB (cyclic-AMP Responsive Element Binding Protein) is a cellular transcription factor. It binds to certain DNA sequences called cAMP Responsive Elements (CRE) and regulates the transcription of the genes. […] This cell line can be used to find agonists/antagonists of the cyclic AMP signaling pathway. The activation of the report gene under culture conditions can be detected by fluorescence intensity. This cell line has been used to screen the Tox21 10K compound library to […].\nTox21 Assay Protocol Summary: CRE-bla Hek 293T cells were suspended in assay medium (DMEM containing 10% dialyzed FBS, 0.1 mM NEAA, 1 mM sodium pyruvate and 25 mM HEPES) and dispensed at 2,000 cells/4 uL /well into 1536-well black wall/clear bottom plates using a Multidrop Combi (ThermoFisher Scientific, Waltham, MA) dispenser. After the assay plates were incubated at 37 C/5% CO2 for 18 hrs, 23 nL of compounds dissolved in DMSO, positive controls or DMSO only was transferred to the assay plate by a pintool workstation (Kalypsys, San Diego, CA), followed by addition of 1 […] uL of 1.25uM NKH477 (0.25 uM as final concentration) in assay medium using a Flying Reagent Dispenser (Aurora Discovery, San Diego, CA). The plates were incubated at 37 C and 5% CO2 for 3 hrs. Then 1 uL of LiveBLAzer B/G FRET substrate (Invitrogen, Carlsbad, CA) was added to each well using Bioraptr Flying Reagent Dispenser (FRD, Aurora Discovery, San Diego, CA). The plates were incubated at room temperature for 2 h.", "values": [
      {"smiles": "CCCCCCCCCCN", "Potency": "inactive"},
      {"smiles": "ClC/C=C/CCl", "Potency": "inactive"},
      {"smiles": "CCCc1cc(=O)[nH]c(=S)[nH]1", "Potency": "inactive"},
      {"smiles": "NC=O", "Potency": "inactive"},
      {"smiles": "Oc1ccc(O)cc1", "activity change, negative = inhibition": "3.55% [at 42.4 µM]"},
      {"smiles": "CC(=O)Nc1ccc(CC(=O)O)cc1", "Potency": "inactive"},
      {"smiles": "O=C1C(c2[nH]c3ccccc3c2O)=Nc2ccccc21", "Potency": "inactive"},
      {"smiles": "O=CCCCC=O", "Potency": "inactive"},
      {"smiles": "OC[C@@H](O)[C@@H](O)[C@H](O)[C@H](O)CO", "Potency": "inactive"},
      {"smiles": "C[C@]12CC[C@@H]3c4ccc(O)cc4CC[C@H]3[C@@H]1C[C@@H](O)[C@@H]2O", "Potency": "inactive"},
      {"smiles": "C=C(C)C(=O)O[C@H]1C[C@@H]2CC[C@@]1(C)C2(C)C", "activity change, negative = inhibition": "4.69%"},
      {"smiles": "CC(=O)c1nccs1", "Potency": "inactive"},
      {"smiles": "CCCCCCCC/C=C\\CCCCCCCC(=O)O", "activity change, negative = inhibition": "-0.313%"},
      {"smiles": "CC(C)Cc1ccccc1", "activity change, negative = inhibition": "0.0579%"},
      {"smiles": "CC(=O)CC/C=C(\\C)CCC=C(C)C", "Potency": "inactive"},
      {"smiles": "O=C(OCc1ccccc1)c1ccccc1", "Potency": "inactive"},
      {"smiles": "CC(C)CCCCCCCOC(=O)CCCCC(=O)OCCCCCCCC(C)C", "Potency": "inactive"},
      {"smiles": "c1ccc2c(c1)c1cccc3ccc4cccc2c4c31", "activity change, negative = inhibition": "-2.03%"},
      {"smiles": "OC[C@H]1O[C@H](O[C@]2(CCl)O[C@H](CCl)[C@@H](O)[C@@H]2O)[C@H](O)[C@@H](O)[C@H]1Cl", "Potency": "inactive"},
      {"smiles": "OCCCc1ccccc1", "activity change, negative = inhibition": "-6.59% [at 42.4 µM]"},
      {"smiles": "CC[C@H](C)C(=O)O[C@H]1C[C@@H](C)C=C2C=C[C@H](C)[C@H](CC[C@@H]3C[C@@H](O)CC(=O)O3)[C@H]21", "activity change, negative = inhibition": "15.1% [at 42.4 µM]"},
      {"smiles": "CCCCCCCCCCCCCCCCCC(=O)OCC(O)CO", "note": "(stereo not given)", "Potency": "inactive"},
      {"smiles": "CCCCCCCC(=O)OCC(COC(=O)CCCCCCC)OC(=O)CCCCCCC", "Potency": "inactive"},
      {"smiles": "CC1=CC(=O)CC(C)(C)C1", "activity change, negative = inhibition": "-10.1%"},
      {"smiles": "CC(=O)Nc1ccc(C(=O)CCl)cc1", "activity change, negative = inhibition": "-2.73%"},
      {"smiles": "O=C1O[C@H]([C@H](O)CO)C(O)=C1O", "Potency": "inactive"},
      {"smiles": "Cc1cccc2n[nH]nc12", "Potency": "inactive"},
      {"smiles": "Oc1ccc2ccccc2c1N=Nc1ccccc1", "Potency": "inactive"},
      {"smiles": "CC(=O)OC[C@H]1O[C@@](COC(C)=O)(O[C@H]2O[C@H](COC(C)=O)[C@@H](OC(C)=O)[C@H](OC(C)=O)[C@H]2OC(C)=O)[C@@H](OC(C)=O)[C@@H]1OC(C)=O", "activity change, negative = inhibition": "-15.2% [at 42.4 µM]"},
      {"smiles": "CC(=O)OCC(COC(C)=O)OC(C)=O", "Potency": "inactive"},
      {"smiles": "CCc1cccc(O)c1", "activity change, negative = inhibition": "-5.94%"},
      {"smiles": "CCCCCCCCCCCCCCCO", "Potency": "inactive"},
      {"smiles": "Cc1ccc(C)c(C)c1", "Potency": "inactive"},
      {"smiles": "NC(=S)NNC(N)=S", "Potency": "inactive"},
      {"smiles": "Cc1ccc(C)c(O)c1", "activity change, negative = inhibition": "-1.19%"},
      {"smiles": "CC1(C)[C@@H]2CC[C@@]1(C)C(=O)C2", "Potency": "inactive"},
      {"smiles": "COCCc1ccc(OCC(O)CNC(C)C)cc1", "note": "(stereo not given)", "Potency": "inactive"},
      {"smiles": "CCNc1cccc(C)c1", "Potency": "inactive"},
      {"smiles": "O=C(O)c1ccc(O)cc1", "activity change, negative = inhibition": "1.81%"},
      {"smiles": "c1ccc2cc3ccccc3cc2c1", "Potency": "inactive"}
    ]}
  ]
}
